Assay [1] is described as follows: Quantitative High-Throughput drug screen in 47 multiple myeloma cell lines against the NCATS MIPE library collection: EJM_DSMZ cell viability assay (AID 1918926; also: nearly all actives have a fitted effect of over 30% in size). Summed up:
(§1)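 CellTiter-Glo ATP luminescence gave viability after 48 h compound treatment at 37C of 500 multiple myeloma cells per well. Normalisation used DMSO-only wells as 100% and media-only wells as 0% viability; primary qHTS of approved and investigational drugs.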

The nature of assay [2]: Quantitative High-Throughput drug screen in 47 multiple myeloma cell lines against the NCATS MIPE library collection: AMO1_DSMZ cell viability assay (AID 1918927; also: nearly all actives have a fitted effect of over 30% in size). Summed up:
as §1

A short description of assay [3]: Quantitative High-Throughput drug screen in 47 multiple myeloma cell lines against the NCATS MIPE library collection: ARP1_JJKsccF8 cell viability assay (AID 1918928; also: nearly all actives have a fitted effect of over 40% in size). Summed up:
(§2)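 Cell viability inhibition in this qHTS is measured via ATP content (CellTiter-Glo) after 48 h drug exposure at 37 °C. Wells hold 500 cells; DMSO-treated wells define 100% and medium-only wells 0%.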

A short description of assay [4]: Quantitative High-Throughput drug screen in 47 multiple myeloma cell lines against the NCATS MIPE library collection: Karpas620_DSMZ cell viability assay (AID 1918959). Also: nearly all actives have a fitted effect of over 30% in size. The procedure, abridged:
(§3)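 Myeloma cells (500 per well) were exposed to MIPE 4.0 compounds by pin transfer and incubated 48 hours at 37C, 5% CO2. Viability was read as ATP by CellTiter-Glo luminescence, normalised to DMSO (100%) and media-only (0%) wells.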

Assay [5] can be described thus: Quantitative High-Throughput drug screen in 47 multiple myeloma cell lines against the NCATS MIPE library collection: KMM1_JCRB cell viability assay (AID 1918960). Also: nearly all actives have a fitted effect of over 30% in size. Summed up:
as §2

Assay [6] is described as follows: Quantitative High-Throughput drug screen in 47 multiple myeloma cell lines against the NCATS MIPE library collection: Karpas417_ECACC cell viability assay (AID 1918961). The following applies: Karpas417 myeloma viability, CellTiter-Glo ATP luminescence, 48 h; viability (% of DMSO): at 45.8 µM (top of the series). Summed up: as §1
A short description of assay [7]: Quantitative High-Throughput drug screen in 47 multiple myeloma cell lines against the NCATS MIPE library collection: JJN3_DSMZ cell viability assay (AID 1918966; also: nearly all actives have a fitted effect of over 50% in size). Summed up: as §1
A short description of assay [8]: Quantitative High-Throughput drug screen in 47 multiple myeloma cell lines against the NCATS MIPE library collection: KMS12BM_JCRB cell viability assay (AID 1918971). Also: nearly all actives have a fitted effect of over 35% in size. Summed up:
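Inhibition of cell viability is measured here. Each line was plated at 500 cells per well, treated with MIPE 4.0 drugs, kept 48 hours at 37C, then assayed for ATP content by CellTiter-Glo luminescence.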

Assay [9] in a line: Quantitative High-Throughput drug screen in 47 multiple myeloma cell lines against the NCATS MIPE library collection: KMS12PE_JCRB cell viability assay (AID 1918972). Also: nearly all actives have a fitted effect of over 30% in size. Summed up:
as §1

A short description of assay [10]: Quantitative High-Throughput drug screen in 47 multiple myeloma cell lines against the NCATS MIPE library collection: KMS20_JCRB cell viability assay (AID 1918973). Also: nearly all actives have a fitted effect of over 45% in size. Summed up:
as §1

Assay [11] can be described thus: Quantitative High-Throughput drug screen in 47 multiple myeloma cell lines against the NCATS MIPE library collection: INA6_PLB cell viability assay (AID 1918965; also: nearly all actives have a fitted effect of over 55% in size). The procedure, abridged:
as §1

Assay [12] can be described thus: Quantitative High-Throughput drug screen in 47 multiple myeloma cell lines against the NCATS MIPE library collection: Karpas25_ECACC cell viability assay (AID 1918968; also: nearly all actives have a fitted effect of over 35% in size). Summed up: as §1
The nature of assay [13]: Quantitative High-Throughput drug screen in 47 multiple myeloma cell lines against the NCATS MIPE library collection: KMS27_JCRB cell viability assay (AID 1918970). Also: nearly all actives have a fitted effect of over 30% in size. The procedure, abridged: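 Viability inhibition screen, 48 h compound exposure, luminescent ATP read-out.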
Assay [14] can be described thus: Quantitative High-Throughput drug screen in 47 multiple myeloma cell lines against the NCATS MIPE library collection: ARD_JJKsccE7 cell viability assay (AID 1918929). The procedure, abridged:
as §1

Assay [15] in a line: Quantitative High-Throughput drug screen in 47 multiple myeloma cell lines against the NCATS MIPE library collection: KHM11_PLB cell viability assay (AID 1918962). Also: nearly all actives have a fitted effect of over 35% in size. Summed up:
as §3

Assay [16] in a line: Quantitative High-Throughput drug screen in 47 multiple myeloma cell lines against the NCATS MIPE library collection: JIM3_ECACC cell viability assay (AID 1918963; also: nearly all actives have a fitted effect of over 35% in size). The procedure, abridged: as §3
Assay [17] can be described thus: Quantitative High-Throughput drug screen in 47 multiple myeloma cell lines against the NCATS MIPE library collection: H1112_PLB cell viability assay (AID 1918967; also: nearly all actives have a fitted effect of over 30% in size). The procedure, abridged: as §1
Assay [18] can be described thus: Quantitative High-Throughput drug screen in 47 multiple myeloma cell lines against the NCATS MIPE library collection: KMS21BM_JCRB cell viability assay (AID 1918974). The following applies: ATP luminescence, 48 h; viability: at 45.8 µM (top of the series) unless noted. The procedure, abridged:
as §1

Assay [19] can be described thus: Quantitative High-Throughput drug screen in 47 multiple myeloma cell lines against the NCATS MIPE library collection: JIM1_ECACC cell viability assay (AID 1918964). Summed up:
as §1

The structures appear in SMILES notation. Records with an inconclusive call do not appear. Calls of active or inactive are those of the source. Calls follow the shape of the dose curve; as a rule, active = well fitted curve in the direction sought with a large enough effect; inconclusive = small, poorly fitted or top-dose-only effect, or another doubt; inactive = no such curve, though single readings can be large; an effect the other way counts as inactive or inconclusive.
Potency is read from the fitted curve at half-maximal effect.

For the compound `CC=CC1=C(C(=O)O)N2C(=O)[C@H](NC(=O)[C@H](N)c3ccc(O)cc3)[C@@H]2SC1`, the Potency result in assay [1], in assay [3], in assay [5], in assay [6], in assay [7] and in assay [8] was “inactive” in each case. Besides, in [9], the Potency result is “inactive”. In addition, the Potency in assay [2] was 8.33 µM (active); in assay [4] it was 14.8 µM (active); in assay [10], 26.4 µM (active).
For the compound `C1Cc2[nH]nc(-c3nn[nH]n3)c2C1`, the Potency result in assay [1], in [2], in assay [4], in [5], in assay [11] and in [12] was “inactive” in each case. Moreover, the Potency result in [13], in assay [8] and in [9] was “inactive” in each case.
Take `CC(C)(C)c1cc(C(C)(C)C)c(NC(=O)c2c[nH]c3ccccc3c2=O)cc1O`: the Potency result in assay [1], in assay [14], in assay [4], in [5], in assay [6] and in assay [15] was “inactive” each time. Also, the Potency entry in [16], in assay [11], in assay [17], in assay [9], in assay [10] and in assay [18] was “inactive” each time.
For the compound `COc1cccc2c(NCc3ccccc3)nc(-n3c(N)nc4ccccc43)nc12`, the Potency in assay [1] was 6.62 µM (active); in assay [2] it was 1.05 µM (active); in assay [3], 7.43 µM (active); in assay [4] it was 1.48 µM (active); in assay [5], 1.66 µM (active); in assay [15], 3.32 µM (active). Besides, the Potency is 2.96 µM (active) in assay [16]; 1.87 µM (active) in assay [19]; 3.72 µM (active) in assay [11]; 6.62 µM (active) in assay [7]; 7.43 µM (active) in assay [17]; 2.64 µM (active) in assay [12]. Besides, the Potency was 1.05 µM (active) in [13], 9.35 µM (active) in assay [8] and 2.35 µM (active) in [9].
Take `CC[C@@H]1C(=O)N(C)c2cnc(Nc3ccc(C(=O)NC4CCN(C)CC4)cc3OC)nc2N1C1CCCC1`: the Potency in [1] is 3.72 µM (active); in [2], 0.0833 µM (active); in assay [3], 0.0372 µM (active); in assay [14], 0.0296 µM (active); in [5], 0.0235 µM (active); in assay [6], 1.87 µM (active). In addition, the Potency is 0.0235 µM (active) in [16]; 0.0833 µM (active) in assay [11]; 7.43 µM (active) in assay [7]; 0.0235 µM (active) in [8]; 1.66 µM (active) in assay [9]; 6.62 µM (active) in [10].
In the case of `CN(C1CCc2c(c3ccccc3n2CC(=O)O)C1)S(=O)(=O)c1ccc(F)cc1` (stereo not given), the Potency in [1] is 11.8 µM (active); in assay [2] it was 2.64 µM (active); in [14], 5.26 µM (active); in [4], 2.96 µM (active); in assay [5], 2.35 µM (active); in assay [6], 0.743 µM (active). The Potency is 2.09 µM (active) in assay [12], 5.26 µM (active) in assay [9] and 0.418 µM (active) in assay [18]. Further, the Potency entry in assay [16], in [11] and in [17] was “inactive” throughout.
As to `C=C1C(=CC=C2CCCC3(C)[C@@H]([C@H](C)C=CC=CC(O)(CC)CC)CC[C@@H]23)C[C@@H](O)C[C@@H]1O` (stereo not given in full), the Potency is 18.7 µM (active) in [1]; 14.8 µM (active) in assay [2]; 20.9 µM (active) in assay [3]; 16.6 µM (active) in assay [14]; 20.9 µM (active) in assay [4]; 20.9 µM (active) in [5]. Moreover, the Potency in assay [19] is 16.6 µM (active); in assay [7] it was 18.7 µM (active); in assay [17], 23.5 µM (active); in assay [13], 29.6 µM (active); in assay [8] it was 20.9 µM (active); in [9] it was 14.8 µM (active).
In the case of `O=C(Nc1nc2cccc(-c3ccc(CN4CCS(=O)(=O)CC4)cc3)n2n1)C1CC1`, the Potency in [1] is 18.7 µM (active); in assay [2], 5.9 µM (active); in assay [3] it was 20.9 µM (active); in [5], 8.33 µM (active); in assay [6] it was 1.66 µM (active); in assay [15], 13.2 µM (active). Moreover, the Potency in assay [16] was 18.7 µM (active); in assay [11], 3.32 µM (active); in assay [7], 7.43 µM (active); in [17], 23.5 µM (active); in assay [12], 16.6 µM (active); in [8] it was 7.43 µM (active).
Regarding `Cn1c2cc(S(C)=O)sc2c2cnn(Cc3cccc(N)c3)c(=O)c21` (stereo not given), the Potency entry in [1], in assay [3], in [14], in [4], in [5] and in assay [6] was “inactive” in each case. In addition, the Potency result in assay [16], in [19], in [7], in assay [17], in assay [8] and in assay [9] was “inactive” in each case.
As for `O=c1[nH]nc(Sc2ncc([N+](=O)[O-])s2)n1-c1ccc2c(c1)OCCO2`, the Potency in assay [1] is 2.96 µM (active); in assay [2], 6.62 µM (active); in [3], 2.96 µM (active); in assay [14], 7.43 µM (active); in assay [4] it was 2.64 µM (active); in assay [5], 5.9 µM (active). Also, the Potency in assay [15] is 2.09 µM (active); in [16] it was 2.64 µM (active); in [19], 5.9 µM (active); in [11], 1.18 µM (active); in [7], 2.09 µM (active); in assay [17], 2.64 µM (active). Moreover, the Potency in [13] was 6.62 µM (active); in [8] it was 4.69 µM (active); in assay [9] it was 7.43 µM (active); in assay [10], 2.09 µM (active).
On to `CCOc1ccccc1OCCNC(C)Cc1ccc(OC)c(S(N)(=O)=O)c1` (stereo not given), for which the Potency result in assay [1], in [3], in assay [14], in [4], in assay [5] and in [15] was “inactive” each time. For the same compound, the Potency result in [16], in [19], in assay [7], in assay [17], in assay [13] and in assay [9] was “inactive” throughout. In addition, in assay [10], the Potency result was “inactive”.
Regarding `c1nc2nc(Nc3ccc(N4CCOCC4)cc3)nc(NC3CCCCC3)c2[nH]1`, the Potency in [1] was 14.8 µM (active); in assay [2], 4.69 µM (active); in [3], 14.8 µM (active); in [4] it was 6.62 µM (active); in [5], 4.69 µM (active); in assay [6], 0.743 µM (active). Also, the Potency in assay [15] was 14.8 µM (active); in assay [16] it was 3.72 µM (active); in assay [11], 2.96 µM (active); in assay [7], 18.7 µM (active); in [17], 5.9 µM (active); in assay [12] it was 5.26 µM (active). Moreover, the Potency in assay [8] was 20.9 µM (active); in [9], 1.66 µM (active); in assay [10], 4.69 µM (active).

Values taken from PubChem BioAssay (NCATS).
